EBV LMP1 NFkB: EBV LMP1-driven NF-kappaB luciferase reporter inhibitors, primary screen, cell-based, luminescence, single point | AID 504558, 2011 | LMP1-induced NF-kappaB luciferase reporter cells | inhibition, % at 12.5 µM | hit rate 0.69% among 350,000; in the data active means inhibition above about 41%; inconclusive means no clear call, values can overlap the other calls;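 further: 0% = neutral control wells and 100% = reference inhibitor control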
EWS-Fli block: EWS/Fli-driven NR0B1 reporter inhibitors, primary screen, A673 cells, NR0B1 luciferase, luminescence, MLPCN library. AID 651661, 2012. inhibition, % at 12.6 µM. viability-normalised. hit rate 0.67% among 350,000;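 active means mean inhibition of at least 50% after viability correction, with every replicate also passing that limit; inconclusive means mean reaches 50% but only one of two replicates passes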;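 further: firefly luciferase signal divided by Alamar Blue viability fluorescence both relative to DMSO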
TWEAK-Fn14 inh: inhibitors of TWEAK-Fn14 signaling, primary screen, luciferase reporter cells, uHTS; TWEAK-stimulated Fn14 reporter cells, luciferase luminescence, 8 h; AID 1159606, 2016; hit rate 2% among 360,000; inhibition, % at 10 µM; in the data active means inhibition above about 50%
TROY signal inh: inhibitors of TROY-driven NF-kB signaling, primary screen, Q293 LMP1-TROYcd cells, NF-kB luciferase, uHTS | AID 1347056, 2019 | Q293 LMP1-TROYcd NF-kB luciferase reporter, 4 h | hit rate 0.98% among 360,000 | inhibition, % at 10 µM;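 active means compounds whose plate-normalised and pattern-corrected inhibition of the luciferase reporter signal at the single screening dose is 50% or more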
LGR2 antag: inhibitors of bursicon-induced LGR2 CRE-luciferase signal, primary screen, cell-based, HEK293, CRE-luciferase reporter, bursicon stimulation. bursicon-stimulated, 4 h. inhibition, % at 9.99 µM. hit rate 0.35% among 380,000. AID 720647, 2013;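 active means drop in luminescence signal, shown as inhibition above about 50% in the replicate tests, limit read from the data, passing the limit was not always enough; inconclusive means probably only some replicates passing the limit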;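 further: agonist challenge used bursicon conditioned medium at about half maximal strength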
* = called active by the depositor; ? = inconclusive; . = no result shown. A selection: hits, their analogues and other compounds. The true share with any hit is near 2.5%.

SMILES | EBV LMP1 NFkB | EWS-Fli block | TWEAK-Fn14 inh | TROY signal inh | LGR2 antag
Cc1ccc(C)c(N2CCN(C(=O)Nc3ccc4c(c3)N(C)C(=O)CS4)CC2)c1 | 13 | 15 | 52* | 40 | -1
COc1ccc(Cl)cc1NC(=O)CN(C)CC(=O)Nc1ccccc1N1CCOCC1 | 5 | 62* | 21 | 12 | -2
C[C@@H]1CCCCO[C@@H](CN(C)S(=O)(=O)c2cn(C)cn2)[C@H](C)CN([C@@H](C)CO)C(=O)c2cc(NS(C)(=O)=O)ccc2O1 | . | -1 | . | . | -12
O=C1/C(=C\c2cc(Br)cc(Br)c2O)SC(=S)N1Cc1ccccc1 | 34 | . | 10 | 38 | .
O=C(c1ccc(F)cc1)N1CCN(C2=NS(=O)(=O)c3ccccc32)CC1 | -4 | 1 | 12 | 7 | -5
CCS(=O)(=O)NCC[C@@H]1CC[C@@H](NC(=O)C2CCCCC2)[C@H](CO)O1 | . | . | . | . | -1
Oc1cc(NCc2cccnc2)ccc1-c1nc2ccccc2o1 | -29 | . | 103* | -38 | .
COc1cc(CC(NC(C)=O)C(=O)NC2CCN(C(=O)C3CC3)CC2)cc(OC)c1 (configuration not stated) | 1 | 12 | 13 | 55* | 1
C[C@@H]1CCCCO[C@@H](CN(C)S(=O)(=O)c2ccccc2)[C@H](C)CN([C@@H](C)CO)C(=O)c2cc(NC(=O)CCCN(C)C)ccc2O1 | . | -8 | . | . | -6
C[C@H](CO)N1C[C@H](C)[C@@H](CN(C)CC2CCCC2)Oc2ncc(-c3ccc(C#N)cc3)cc2C1=O | . | 6 | . | . | 1
CNC[C@H]1Oc2ccc(NC(=O)NC(C)C)cc2CC(=O)N([C@H](C)CO)C[C@@H]1C | . | -6 | . | . | -12
CCN(CC)c1ccc(N2C(=O)CSC2=S)cc1 | -9 | 8 | 72* | -10 | 35
Cc1cccc(N2CCN(C(=S)Nc3ccc4nc(N5CCN(C)CC5)cc(C)c4c3)CC2)c1C | 82* | 56* | -84 | 8 | 7
COc1ccc([C@H]2CC(=O)C=C(c3cc(Br)ccc3OC)C2)cc1 | -2 | 26 | 18 | -1 | 12
CN1CCN(c2nc3c(c(=O)[nH]c(=O)n3C)n2Cc2cccc(Br)c2)CC1 | -2 | -1 | 1 | -4 | -2
CCOc1ccccc1-n1nnnc1SCC(=O)NC(=O)Nc1ccc2c(c1)OCCO2 | 2 | . | 70* | 25 | .
CC[C@@H](C)[C@H](NC(=O)OC(C)(C)C)c1nnc(S(=O)(=O)Cc2cc(C)ccc2C)o1 | 4 | . | 23 | 73* | .
CCC(=O)N1[C@@H]2c3cccc(=O)n3C[C@@H]2[C@@H](CO)[C@@H]1C(=O)NC1CCCC1 | . | -6 | . | . | -6
C[C@@H]1CCCCO[C@H](CN(C)Cc2ccc(C(=O)Nc3ccccc3N)cc2)[C@@H](C)CN([C@H](C)CO)C(=O)c2cc(NS(=O)(=O)c3ccccc3)ccc2O1 | . | -4 | . | . | 12
CCOC(=O)NC(=O)COC(=O)CCCSc1nc2ccccc2s1 | -5 | 23 | 54* | 27 | -12
O=C(CCCO)NC1Cc2ccccc2C1 | -2 | 0 | 60* | 2 | 0
CCCNC(=O)C[C@@H]1C[C@@H]2c3cc(NS(=O)(=O)c4ccccc4)ccc3O[C@@H]2[C@@H](CO)O1 | . | 4 | . | . | 17
Cc1noc(C)c1NC(=O)N[C@@H]1CC[C@@H](CCNC(=O)C2CCC2)O[C@H]1CO | . | 2 | . | . | -3
COc1ccc(C(=O)Nc2ccccc2C(=O)Nc2ccccc2C(=O)O)cc1 | -10 | 2 | -3 | 6 | -24
O=C(NC(=S)Nc1ccc(Oc2ccccc2)cc1)c1ccc(Cl)cc1 | 3 | . | 7 | -10 | .
SMILES | EBV LMP1 NFkB | EWS-Fli block | TWEAK-Fn14 inh | TROY signal inh | LGR2 antag
COc1ccc(-c2cccc(-c3cc(=O)oc4cc(OC)cc(OC)c34)c2)cc1 | -14 | 53* | 5 | 20 | -7
Cc1cc(C2=NNC(=NC3CC3)SC2)c(C)n1Cc1ccco1 | 79* | 72* | 61* | 16 | .
CCOC(=O)c1cnc2ccc(C)cc2c1Nc1ccc(N2CCOCC2)cc1 | -2 | . | 56* | 25 | .
CC(C)OCCCn1c(NN)nc2ccccc2c1=O | 0 | 18 | -12 | -9 | -19
O=c1cc(CSc2nnc(-c3cccs3)n2Cc2ccccc2)nc2sc3ccccc3n12 | 3 | . | 53* | 45 | .
COC(=O)c1ccccc1NC(=O)c1ccc(-c2ccc(Br)cc2)o1 | -28 | . | 77* | 81* | -19
COc1ccc2[nH]c3c(c2c1)CCN1C(=O)CC[C@H]31 | . | 4 | . | . | .
Cc1cc2ccccn2c1C(=O)c1ccc(N/N=C/c2ccc(C(=O)O)cc2)c([N+](=O)[O-])c1 | -2 | 2 | 49 | 35 | 4
C[C@@H]1CN([C@@H](C)CO)C(=O)c2cc(NS(C)(=O)=O)ccc2O[C@@H]1CN(C)Cc1ccc(C(=O)Nc2ccccc2N)cc1 | . | 1 | . | . | -12
CCn1c2ccccc2c2cc(NC(C)=O)ccc21 | 5 | . | -4 | 1 | -19
Cc1oc(-c2ccc(-c3ccccc3)cc2)nc1CN(CCO)C(C)C | -41 | -86 | 65* | -4 | -65
CCOC(=O)c1c(C)[nH]c(C(=O)OCCOc2ccccc2C)c1C | 24 | -58 | 27 | 55* | -113
CCCCNS(=O)(=O)c1ccc2nc(SCC(=O)Nc3sccc3C#N)[nH]c2c1 | 15 | . | -6 | 71* | .
CC[C@@H]1CCC[C@@H](O)[C@@H](C)C(=O)O[C@H](C)[C@@H](C)C/C=C(C)/C(OC)=C\C(=O)N(C)C([C@@H](C)CC)C(=O)N(C)[C@@H](C(C)C)C(=O)N(C)[C@@H](COC)C(=O)N2CCC[C@H]2C(=O)N(C)[C@@H](C(C)C)C(=O)N2CCC[C@H]2C(=O)O1 (some centres not stated) | . | 20 | 77* | 47 | 26
CCCn1c(SCC(=O)N2c3ccccc3Sc3ccccc32)nc2c1c(=O)n(C)c(=O)n2C | 14 | . | -25 | 50* | .
COc1cc(C=CC(=O)c2cc(OC)c(OC)c(OC)c2)cc(OC)c1OC | 20 | 26 | 65* | -7 | 57*
COc1ccc2c3c([nH]c2c1)[C@H](CO)N(C(=O)Cc1ccccc1)CC31CN(C(=O)Cc2ccccc2)C1 | . | 8 | . | . | -32
COc1cccc2c1C(=N)c1c(O)c3c(c(O)c1C2=O)CC(O)(C(C)=O)CC3OC1CC(N)C(O)C(C)O1 (configuration not stated) | 53* | . | -139 | -43 | .
Cn1c(SCC(=O)NCC2CCCO2)nnc1-c1c[nH]c2ccccc12 (configuration not stated) | 2 | -5 | 12 | 13 | -10
Oc1ccc(-c2csc(Nc3ccc4c(c3)OCO4)n2)c(O)c1 | -80 | -115 | 15 | -22 | -88
